For 16 compounds, growth results are on record in PubChem BioAssay (NCI).

This is part of a sample that, as a whole, favours compounds with a hit. Of some 83,000 tested, about 20% had one in any assay.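 Compound tested at a single concentration for 48 hours in 96-well plates; a percent growth value below 10 was scored as active.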 Unmarked numbers belong to inactive results. Calls of active or inactive are those of the source.

Among the test systems are T-47D breast; MDA-MB-435 melanoma; SW-620 colon; MCF7 breast; HCT-116 colon; HCC-2998 colon; KM12 colon; BT-549 breast.
What all share (test): NCI-60 one-dose screen, 48 h (100 = growth as untreated, 0 = no growth, -100 = all killed)
What all share (settings): 10 µM unless noted

With `O=C(C[P+](c1ccccc1)(c1ccccc1)c1ccccc1)c1ccccc1`, the growth in the assay with T-47D breast was 89.9%; in the assay with MDA-MB-435 melanoma it was 98.5%; in the assay on SW-620 colon, 97.3%; in the assay with MCF7 breast, 90.6%; with HCT-116 colon, 76.8%; with HCC-2998 colon it was 93.9%. Also, the growth in the assay on KM12 colon is 101%.
Consider `C[C@@]1(CO)[C@H](O)CC[C@@]2(C)[C@H]1CC[C@H]1C[C@@H]3C[C@@]12CC[C@@]3(O)COC(=O)CN`, for which the growth was 61.8% in the assay with T-47D breast; 46.3% in the assay with BT-549 breast; 55.1% in the assay with MDA-MB-435 melanoma; 50.9% with SW-620 colon; 36.9% in the assay on MCF7 breast; 61.8% in the assay on KM12 colon.
As for `O=[N+]([O-])c1ccc([I+]c2ccccc2)cc1`, the growth with T-47D breast was -20% (active); with MDA-MB-435 melanoma, 20.8%; in the assay with SW-620 colon it was 19.5%; with MCF7 breast, -29% (active); in the assay on HCT-116 colon it was -31.4% (active); in the assay on HCC-2998 colon it was 46.1%. Also, the growth with KM12 colon was -75.7% (active).
As for `[Cl-].[Rh+3].c1ccc(-c2ccnc3c2ccc2c(-c4ccccc4)ccnc23)cc1.c1ccc(-c2ccnc3c2ccc2c(-c4ccccc4)ccnc23)cc1.c1ccc(-c2ccnc3c2ccc2c(-c4ccccc4)ccnc23)cc1`, the growth in the assay with T-47D breast is 50.4%; with BT-549 breast it was 42.9%; in the assay on MDA-MB-435 melanoma, 72.5%; with SW-620 colon it was 99.2%; in the assay with MCF7 breast it was 63.3%; in the assay on KM12 colon it was 59.3%.
As for `S=C(S)OCN1CCOCC1`, the growth was 88.1% in the assay with T-47D breast; 100% in the assay with BT-549 breast; 88.4% with MDA-MB-435 melanoma; 74.8% in the assay on SW-620 colon; 98.8% in the assay on HCT-116 colon; 97.4% in the assay on HCC-2998 colon.
In the case of `OC(c1cc2ccc(C(F)(F)F)cc2c2cc(C(F)(F)F)ccc12)C1CCCCN1` (configuration not stated), the growth in the assay on T-47D breast was -90.5% (active); in the assay with MDA-MB-435 melanoma, -100% (active); in the assay with SW-620 colon, -100% (active); in the assay on MCF7 breast, -90.8% (active); with HCT-116 colon, -86.5% (active); in the assay on HCC-2998 colon, -86.7% (active). The growth with KM12 colon is -97.3% (active).
Take `COc1ccc2nc3cc([N+](=O)[O-])ccc3c(NNc3ccccc3)c2c1`: the growth was 77.9% in the assay with T-47D breast; 67.3% with BT-549 breast; 107% in the assay with MDA-MB-435 melanoma; 86.1% in the assay with SW-620 colon; 72.9% with MCF7 breast; 81.7% with KM12 colon.
In the case of `N=C1C=C(N)C(=O)c2ccccc21`, the growth was -46.1% (active) with T-47D breast; -99.1% (active) with BT-549 breast; -75.7% (active) in the assay on MDA-MB-435 melanoma; -85% (active) with SW-620 colon; -98.7% (active) in the assay on HCT-116 colon; -99.5% (active) in the assay on HCC-2998 colon. Further, the growth with KM12 colon is -82.4% (active).
For `Fc1ccc(NCCS)cc1`, the growth in the assay on T-47D breast was 103%; with MDA-MB-435 melanoma, 107%; with SW-620 colon, 102%; in the assay with MCF7 breast it was 90%; in the assay with HCT-116 colon, 111%; in the assay on HCC-2998 colon, 96.7%. For the same compound, the growth with KM12 colon was 98.3%.
On to `CCCCCCCCCCCCCCCc1ccc(C(=O)C[n+]2ccccc2)cc1`, for which the growth with T-47D breast was -25.1% (active); in the assay with MDA-MB-435 melanoma it was -78.1% (active); in the assay with SW-620 colon, -79.1% (active); in the assay with MCF7 breast, -88.6% (active); in the assay with HCT-116 colon it was -97.7% (active); with HCC-2998 colon it was -83.4% (active). Moreover, the growth in the assay with KM12 colon is -97.7% (active).
For `COc1cc([C@@H]2c3cc4c(cc3[C@H](OC3OC5COC(c6ccccc6)OC5C(O)C3O)[C@H]3COC(=O)[C@H]23)OCO4)cc(OC)c1OC` (some centres not stated), the growth in the assay on T-47D breast was 107%; in the assay on MDA-MB-435 melanoma it was 22.7%; in the assay on SW-620 colon, 43.9%; with MCF7 breast, 10.5%; in the assay with HCT-116 colon, 12.3%; in the assay on HCC-2998 colon, -5.24% (active). The growth with KM12 colon is 42.9%.
As to `CCCCCCCCCCCCCCCCCC[S+](C)CC` (configuration not stated), the growth in the assay on T-47D breast was 16.6%; with BT-549 breast, 45.1%; in the assay on SW-620 colon, 28.1%; in the assay on MCF7 breast, 36.3%; in the assay on HCT-116 colon, 27.8%; with HCC-2998 colon, 50.2%. Further, the growth in the assay with KM12 colon was -31.7% (active).
Consider `O=[N+]([O-])c1ccc(C2N(Cc3ccc(Cl)cc3)CCN2Cc2ccc(Cl)cc2)cc1`, for which the growth with T-47D breast is 90%; with BT-549 breast, 98.2%; in the assay on MDA-MB-435 melanoma it was 91.5%; in the assay on SW-620 colon, 98.1%; in the assay with MCF7 breast it was 87.3%; in the assay with HCC-2998 colon, 95.4%. In addition, the growth in the assay with KM12 colon was 101%.
As to `CCC(C)C(N)C(=O)NC(CC(N)=O)C(=O)NC(CC(C)C)C(=O)NC(CCCCN)C(=O)NC(C)C(=O)NC(CC(C)C)C(=O)NC(C)C(=O)NC(C)C(=O)NC(CC(C)C)C(=O)NC(C)C(=O)NC(CCCCN)C(=O)NC(CCCCN)C(=O)NC(C(=O)NC(CC(C)C)C(N)=O)C(C)CC` (configuration not stated), the growth in the assay with T-47D breast is 93.9%; in the assay with BT-549 breast it was 134%; with MDA-MB-435 melanoma, 77.7%; with SW-620 colon it was 103%; in the assay on MCF7 breast, 97.4%; with KM12 colon, 90.2%.
Turning to `c1ccc(-c2cccc(-c3ccccn3)n2)nc1`, the growth was 38.1% in the assay on T-47D breast; 33.9% in the assay on MDA-MB-435 melanoma; 29.6% in the assay on SW-620 colon; 14.1% in the assay with MCF7 breast; 6.59% (active) in the assay with HCT-116 colon; 18.7% in the assay with HCC-2998 colon. Besides, the growth in the assay with KM12 colon is 27.6%.
On to `N#CCc1cccc2ccccc12`, for which the growth was 105% with T-47D breast; 119% in the assay with MDA-MB-435 melanoma; 105% with SW-620 colon; 87.4% in the assay on MCF7 breast; 106% with HCT-116 colon; 109% in the assay on HCC-2998 colon. The growth in the assay with KM12 colon was 110%.
